Measurements: the supplement of paper PMC3334620
Whole data set: some 33,000 sequences, median “E-score (-0.5 to 0.5)” near -0.036, cut for the highest 2% near 0.37. The sample as a whole holds a higher share of the highest values than the screen did.

Each sequence was assayed against T1, Yer064c (UniProt P40041) (assay: PBM E-score (8-mer binding enrichment) (E-score (-0.5 to 0.5)); higher = stronger / more preferred TF binding). Conditions: protein concentration: 200 nM; construct: GST-full length.
T1 sequence: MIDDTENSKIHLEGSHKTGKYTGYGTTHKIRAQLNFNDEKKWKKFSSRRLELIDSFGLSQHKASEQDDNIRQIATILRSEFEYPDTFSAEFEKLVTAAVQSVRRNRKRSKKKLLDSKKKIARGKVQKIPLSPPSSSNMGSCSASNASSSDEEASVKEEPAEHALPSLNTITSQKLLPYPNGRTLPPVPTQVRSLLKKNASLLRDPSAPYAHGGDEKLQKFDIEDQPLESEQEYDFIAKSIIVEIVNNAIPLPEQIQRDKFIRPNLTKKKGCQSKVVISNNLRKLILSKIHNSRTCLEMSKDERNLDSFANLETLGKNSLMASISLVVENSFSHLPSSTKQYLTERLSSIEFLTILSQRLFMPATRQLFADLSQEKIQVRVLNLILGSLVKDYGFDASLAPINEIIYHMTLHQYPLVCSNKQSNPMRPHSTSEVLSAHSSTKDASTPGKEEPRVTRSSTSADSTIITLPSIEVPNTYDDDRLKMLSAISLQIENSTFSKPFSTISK
How it was run: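 Masliner-normalised scans of fluorescent anti-GST signal were the basis for scoring. That signal came from GST-tagged yeast transcription factors applied at about 100-200 nM to double-stranded universal all-10-mer Agilent arrays on fresh or once-stripped slides. Each ungapped eight-base word, pooled with its reverse complement, received an E-score from the Universal PBM Analysis Suite.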

Point of comparison: GATTAATA, “PBM E-score” value 0.325. Against it:
- CTCACGCC — lower, 0.172
- CGGGAATC — lower, 0.0615
- CGCCTCGC — lower, -0.087
- AATTCAAT — lower, 0.0175
- AAATGCCC — lower, -0.188
- GAGACACA — lower, 0.288
- AGGGCTGC — lower, -0.346
- AACACACC — lower, 0.0884
- ATGCGGCG — lower, -0.174
- CCCGCCCC — lower, -0.223
- CACTAACC — lower, -0.153
- TATTAACA — lower, 0.0799
- CACTAACA — lower, 0.0977
- GATTAACA — higher, 0.367
- GACTAACC — higher, 0.44
- GACTAACA — higher, 0.449
- CATTAATC — lower, 0.271
- TACTAACA — lower, 0.0931
- GATTAATC — higher, 0.391
- GATTAACC — lower, 0.294
- AACTAACC — lower, 0.0831
- GAGCAATC — lower, 0.146
- CATAGGGG — lower, -0.149
- TCCCCCGA — lower, -0.176
- GCGGCGAA — lower, -0.17
- CGATGAAA — lower, 0.0671
- ATTTTTCG — lower, 0.00581
- TGAGGAAA — lower, -0.0935
- GCCCTAGA — lower, -0.316
- CGTACGCA — lower, -0.195
- CCAGCACC — lower, -0.231
- CCTAAAGA — lower, 0.0245
- ACTGTGAA — lower, 0.0208
- ACTGTGAC — higher, 0.397
- CCTATGAC — lower, 0.235
- GCTATGAC — lower, 0.307
- ACTATGAC — higher, 0.372
- ACTGTGAT — lower, 0.165
- CCTTGGTA — lower, 0.00702
- AAGTTCTG — lower, 0.0281
- ATTAAGGA — lower, 0.176
- AGTTGCCC — lower, 0.00742
- ACAAGTCC — lower, -0.047
- GCTAATCC — lower, -0.145
- ACTAATCT — lower, 0.273
- ACTAATCG — lower, 0.226
- TCTAATAA — lower, 0.115
- TCTAATCA — higher, 0.386
- CCTAATCA — higher, 0.376
- ACTAATCA — higher, 0.403
- CCTAATCG — lower, 0.0953
- ACTAATCC — lower, 0.208
- GCTAATTA — lower, 0.0849
- GCTAATCA — higher, 0.372
- CCTAATCC — lower, -0.33
- CTTAACCA — lower, 0.197
- ATTGGGAC — lower, 0.0416
- TCGTTCCA — lower, -0.108
- ACCCTGTG — lower, -0.0328
- ACCCAGAT — lower, -0.0932
- CGAGGCTA — lower, -0.0432
- ACACTCGC — lower, 0.111
- GGCGACGA — lower, -0.226
- GGCGACTA — higher, 0.402
- ACCGACTC — higher, 0.328
- AGCGACTC — higher, 0.412
- CGCGACAA — lower, 0.124
- AGCGACCC — lower, -0.196
- GGCGACCA — lower, -0.416
- CCCGACTA — lower, 0.314
- CGCGACTA — higher, 0.397
- AGCGACGC — lower, -0.273
- CCCGACTC — higher, 0.389
- CTCGACTA — lower, 0.299
- TAATTCAA — lower, 0.14
- TAGGGCCA — lower, -0.307
- GCCCCGGA — lower, -0.22
- AGCTTGGC — lower, -0.115
- ATAGAGAC — lower, 0.0997
- GCGACACC — lower, -0.173
- CCCTACGA — lower, 0.0187
- GTACAGGA — lower, -0.0544
- CACAGATA — lower, -0.0649
- ATGCCAGA — lower, -0.0495
- AGCGACTA — higher, 0.391
- CGCGACCC — lower, -0.0841
- AGCGACCA — lower, -0.173
- AGCGACTG — lower, 0.255
- CGCGACTC — higher, 0.438
- CTCGACTC — higher, 0.34
- CGCCCTTC — lower, -0.212
- ACGACTGC — lower, 0.19
- ACGACGCC — lower, -0.211
- ACTACTCT — lower, 0.239
- GCGACTCA — higher, 0.483
- ACGACTCT — higher, 0.404
- GCGACTTA — lower, 0.266
- ACAACTCT — lower, 0.175
- GCGACTGA — lower, 0.31
- ACGACTCC — higher, 0.423
- ACGACTTA — lower, 0.276
- ACGACTCA — higher, 0.477
- ACTACTCA — higher, 0.344
- CCACTAGA — lower, -0.195
- AAAACGGT — lower, -0.155
- TAGAAAGA — lower, 0.113
- AGTCTCAC — higher, 0.337
- GCTGGTGA — lower, 0.0962
- CCATTACG — lower, -0.038
- TCGACCCA — lower, 0.0521
- GCGACTCC — higher, 0.39
- ACGACTCG — higher, 0.394
- TCGACTCA — higher, 0.435
- CCGACTCC — higher, 0.339
- TCTACTCA — lower, 0.202
- GCGACCCC — lower, -0.237
- GCCACTCC — lower, -0.128
- CCGACTCA — higher, 0.441
- CCGACTCG — lower, 0.296
- ACGACTTG — lower, 0.17
- CCGACTGA — lower, 0.192
- CGAGAATC — lower, 0.117
- GCGAGCCC — lower, -0.21
- GCAATACC — lower, -0.127
- CCTGTGCA — lower, -0.146
- AAAACAGG — lower, -0.126
- TAATGGCA — lower, -0.172
- GCCAAAAA — lower, 0.0564
- AGAGAGGG — lower, -0.162
- AATGATTC — higher, 0.464
- CATGATCC — lower, 0.0741
- CCTGATTC — higher, 0.399
- CCTGATGC — lower, -0.0643
- CATGATAA — lower, 0.12
- CATGATGA — lower, 0.261
- CATGATTC — higher, 0.457
- CATGATTA — higher, 0.453
- AATGATTG — higher, 0.358
- CTTGATTC — lower, 0.324
- ACTGATTC — lower, 0.319
- ATTGATTC — lower, 0.301
- CCTGGGAC — lower, -0.363
- ATGGGCGA — lower, 0.0478
- CAAAAGAG — lower, 0.0455
- CTTACCGA — lower, -0.0159
- ACATCGAT — lower, 0.00682
- AGACGAAT — lower, 0.00164
- CAAGCCAG — lower, -0.139
- GGCGGCCC — lower, -0.0657
- AACTCCAA — lower, 0.0471
- GACTCCAA — higher, 0.418
- GACTCCAC — higher, 0.37
- TACTCCAA — lower, 0.00552
- AACTCCAC — lower, -0.115
- CACTCCAC — lower, 0.0622
- CAGTAAAA — lower, -0.0284
- AATTACCT — lower, 0.0151
- AAAAGAAC — lower, -0.144
- CCTTCGGC — lower, -0.197
- CGAACTCA — lower, 0.225
- GGGACTCA — higher, 0.405
- CGGACTCA — higher, 0.411
- AGCACTCA — lower, 0.119
- GGGACACA — lower, 0.0557
- AGGACTCA — higher, 0.468
- GGGACGCA — lower, -0.165
- AGGACTCC — higher, 0.335
- CGGACTCC — lower, 0.191
- GAGAGGGC — lower, -0.203
- CCCGCTGC — lower, -0.00295
- GCTTGTAC — lower, -0.18
- TCCCAAGA — lower, 0.0948
